Test results from PubChem BioAssay (NCATS).
Records with an inconclusive call do not appear. Where a call stands in place of a potency, no number is given. The source made the active and inactive calls. The call rests on the fitted dose curve; in most records, active means well fitted inhibition curve with a large enough effect; inconclusive means small, poorly fitted or top-dose-only effect; inactive means no such curve, though single readings can be large or run the other way.

System: Zika virus NS2B-NS3 protease (linked construct)
Assay: Primary screen NINDS Rhodamine qHTS for Zika virus inhibitors (AID 1347160); further: nearly all actives have a fitted effect of over 55% in size
Conditions: purified NS2B-NS3 protease, Rhodamine110 substrate fluorescence; series mostly up to 57.1 µM
Summary of the method: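 Enzyme (25 nM, linked NS2B-NS3) was preincubated 15 min with compound in 10 mM Tris-HCl pH 8.0, 0.01% Tween 20. Rhodamine110 substrate (1.5 microM) was then added and fluorescence read at start and after 15 min.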
Potency means the concentration at half of the fitted maximal effect.

SMILES	Potency	activity change, negative = inhibition
COC1(CC(C)C)NC(=O)C(O)(Cc2ccccc2)NC1=O (stereo not drawn)	inactive	–
C[C@H]1[C@H](C)CC[C@]2(C(=O)O)CC[C@]3(C(=O)O)C(=CCC4[C@@]5(C)CC[C@H](O[C@@H]6O[C@H](C)[C@@H](O)[C@H](O)[C@H]6O)C(C)(C)C5CC[C@]43C)[C@H]12 (stereo partly drawn)	inactive	–
OC[C@H]1O[C@@H](n2cnc3c(NCc4ccc(O)cc4)ncnc32)[C@H](O)[C@@H]1O	inactive	–
CC(=O)NCCCCn1c2c(c3ccccc31)C(=O)NCC2	inactive	–
CC1(CO)CC2C(O)C(=O)C3(CO)CC3(C)C2C1 (stereo not drawn)	inactive	–
CC(=O)O[C@@H]1[C@H](O[C@@H]2OC[C@](O)(CO)[C@H]2O)[C@@H](O[C@@H]2O[C@@H](C)[C@H](O)[C@@H](O)[C@H]2O)[C@H](OC(=O)[C@]23CCC(C)(C)C[C@H]2C2=CCC4[C@@]5(C)C[C@H](O)[C@H](O[C@@H]6O[C@H](C(=O)O)[C@@H](O)[C@H](O)[C@H]6O)[C@@](C)(C(=O)O)C5CC[C@@]4(C)[C@]2(C)CC3)O[C@@H]1C (stereo partly drawn)	inactive	–
C[C@@H]1O[C@@H](O[C@H]2[C@H](O)[C@@H](O)[C@H](OC[C@H]3O[C@@H](OC(=O)[C@]45CCC(C)(C)C[C@H]4C4=CCC6[C@@]7(C)C[C@H](O)[C@H](O[C@@H]8O[C@H](CO)[C@@H](O)[C@H](O)[C@H]8O)[C@@](C)(C(=O)O)C7CC[C@@]6(C)[C@]4(C)CC5)[C@H](O[C@@H]4O[C@H](CO)[C@@H](O)[C@H](O)[C@H]4O)[C@@H](O)[C@@H]3O)O[C@@H]2CO)[C@H](O)[C@H](O)[C@H]1O (stereo partly drawn)	–	-5.11% [at 10.7 µM] (inactive)
C=CC1C(O[C@@H]2O[C@H](CO)[C@@H](O)[C@H](O)[C@H]2O)OC=C(C(=O)OC)C1CC(=O)O (stereo partly drawn)	inactive	–
COc1ccc([C@H]2Cc3cccc(O)c3C(=O)O2)cc1	inactive	–
CC1CC(=O)C2=C(O1)OC1(C)CCC3C(C)(C)C=CC(=O)C3(C)C1C2 (stereo not drawn)	12.6 µM (active)	–
C[C@@H]1CC[C@]2(C(=O)O)CC[C@]3(C)C(=CCC4[C@]5(C)C(CC[C@]43C)C(C)(C)[C@@H](O)[C@H](O)[C@@H]5O)C2[C@]1(C)O (stereo partly drawn)	inactive	–
CC1(C)C(O)CCC2(C)C1C(O)C=C1COC(=O)C12O (stereo not drawn)	inactive	–
COc1cc([C@H]2OC[C@]3(OC(C)=O)[C@@H](c4ccc(O[C@@H]5O[C@H](CO)[C@@H](O)[C@H](O)[C@H]5O)c(OC)c4)OC[C@H]23)ccc1O	inactive	–
COc1ccc(C(=O)O[C@H]2CC(C)=CC[C@@]3(C)[C@@H](OC(C)=O)C[C@@](O)(C(C)C)[C@H]23)cc1	inactive	–
CC(C)CC(=O)O[C@@H]1OC=C(CO[C@@H]2O[C@H](CO[C@@H]3O[C@H](CO)[C@@H](O)[C@H](O)[C@H]3O)[C@@H](O)[C@H](O)[C@H]2O)[C@H]2C[C@H](O)[C@@H](CO)[C@@H]12	inactive	–
C=C1C[C@]23C[C@H]1CC[C@H]2[C@@]12C=C[C@H](O)[C@@](C)(C(=O)O1)[C@H]2[C@@H]3C(=O)O	inactive	–
CC12CCC3c4ccc(O)cc4CCC3C1CCC2OC1OC(C(=O)O)C(O)C(O)C1O (stereo not drawn)	inactive	–
C[C@@H]1O[C@@H](O[C@H]2[C@H](OC(=O)[C@]34CCC(C)(C)C[C@H]3C3=CCC5[C@@]6(C)C[C@H](O)[C@H](O[C@@H]7O[C@H](CO[C@@H]8OC[C@H](O)[C@H](O)[C@H]8O)[C@@H](O)[C@H](O)[C@H]7O)C(C)(C)C6CC[C@@]5(C)[C@]3(C)C[C@H]4O)OC[C@@H](O)[C@@H]2O)[C@H](O)[C@H](O[C@@H]2OC[C@](O)(CO)[C@H]2O)[C@H]1O[C@@H]1OC[C@H](O)[C@H](O[C@@H]2OC[C@@H](O)[C@H](O)[C@H]2O)[C@H]1O (stereo partly drawn)	–	22.5% [at 10.7 µM] (inactive)
CNC(=O)Nc1ccc(OC)c(NC(=O)NC(=O)c2cc(F)c(F)cc2Cl)c1	inactive	–
CC/C=C/CC1=C(CCCCCCCC(=O)O)CCC1=O	inactive	–
COc1cc(/C=C/C(=O)O[C@H]2[C@H](OC(=O)/C=C/c3cc(OC)c(O)c(OC)c3)O[C@H](CO[C@@H]3O[C@H](CO)[C@@H](O)[C@H](O)[C@H]3O)[C@@H](O)[C@@H]2O)ccc1O	inactive	–
COC(=O)[C@H](CC1C=NC=N1)NCC12CC3CC(CC(C3)C1)C2 (stereo partly drawn)	inactive	–
CCCCCCc1cccc(NC(=O)[C@H](N)CCP(=O)(O)O)c1	inactive	–
